# Experimental data taken from PubChem BioAssay (EPA / NIEHS).
# Records with an inconclusive call do not appear. Calls of active or inactive are those of the source. The calls were made as follows: active = hit-call score of the fitted dose curve at least 0.9, where 1 is the maximum; inactive = score below 0.9.
# Read-out: ABC Transporter (ABCB11), ABCB11 (gene 8647)
# Assay: CLD_ABCB11_24hr: CellzDirect (CLD) Gene Expression Assay for ABC Transporter (ABCB11) at 24 hours (AID 2283674)
# Protocol: CLD_24hr is a cell-based, multiplexed-readout assay that uses hepatocyte, a human liver primary cell, with measurements taken at 24 hours after chemical dosing in a 96-well plate.CLD_ABCB11_24hr is one of 16 assay component(s) measured or calculated from the CLD_24hr assay. It is designed to make measurements of mRNA induction, a form of inducible reporter, as detected with chemiluminescence signals by Quantitative Nuclease Protection Assay (qNPA) technology.Data from the assay component CLD_ABCB11_24hr was analyzed at the endpoint, CLD_ABCB11_24hr, in the positive analysis fitting direction relative to DMSO as the negative control and baseline of activity. Using a type of inducible reporter, gain-of-signal activity can be used to understand changes in the reporter gene as they relate to the gene ABCB11. Furthermore, this assay endpoint can be referred to as a primary readout. To generalize the intended target to other relatable targets, this assay endpoint is annotated to the transporter intended target family, where subfamily is ABC transporter.
# Human hepatocyte cultures were treated daily for two consecutive days with fresh dosing solutions containing appropriate concentrations of the 320 ToxCast chemicals (chemical identities were blinded to CellzDirect and other ToxCast collaborators), vehicle control (0.2% DMSO), and positive control inducers as summarized in Table 1. Due to the large number of treatment groups and chemicals examined, the ToxCast chemicals were divided into two groups (spanning two independent cultures of hepatocytes from separate donor preparations (Hu778: ToxCast plates 1 and 2; Hu776: ToxCast plates 3 and 4). Each preparation of human hepatocyte cultures was treated with respective vehicle control, medium only control, set of six positive controls/reference chemicals for the five hepatic receptor pathways, and a subset of eight of the ToxCast chemicals (indoxacarb, pyrithiobac-sodium, norflurazon, cyhalofop-butyl, methomyl, thiram, acetochlor, and propiconazole). These replicate data, coupled with internal replicates designed within the blinded ToxCast chemical library, provided additional data to evaluate interindividual differences between hepatocyte preparations and their potential impact on chemical profiles.Cell morphology and integrity were evaluated using phase-contrast microscopy as an indicator of hepatocyte cell health (Tyson & Green, 1987). Cultures for each treatment group (i.e., media, vehicle [0.2% DMSO], positive control inducers [multiple concentrations], and the ToxCast chemicals [multiple concentrations]) were observed and cell morphology was assessed relative to vehicle control cultures at each harvest time point (0, 6, 24, or 48 h). […] Images were evaluated at the conclusion of the study to assess changes in cell integrity and account for the effects of chemical exposure on uncharacteristic changes in concentration-dependent gene expression profiles. The results from these determinations of apparent cytotoxicity were annotated (yes/no) alongside the corresponding qNPA data for reference.At the conclusion of each treatment period, hepatocyte cultures (96-well) were washed with 1 volume of HBSS, lysed by addition of 25 ul ArrayPlate lysis buffer (HTG, Tucson, AZ), and 70 ul/well of Denaturation Oil, denatured by incubation at 95C for 10 min, and frozen at approximately -70C until analysis by nuclease protection assay (qNPA) (Roberts et al., 2007). For qNPA analysis, cell lysates were thawed at 50C for approximately 30 min, qNPA probes were added, and samples were incubated at 95C for 10 min to begin the detection process by denaturing the target RNA, dissociating the duplexes and secondary structure hybridization. At the conclusion of the hybridization period, S1 nuclease reagent was added to each sample to digest all nonprotected nucleotides at 50C for 60-90 min. […]
row,Compound,outcome
1,COCc1cnc(C2=NC(C)(C(C)C)C(=O)N2)c(C(=O)O)c1 (centres undefined),inactive
2,COP(=O)(OC)O/C(C)=C/C(=O)N(C)C,inactive
3,COc1cc(OC)nc(NC(=O)NS(=O)(=O)c2ncccc2OCC(F)(F)F)n1,inactive
4,COCC(C)N(C(=O)CCl)c1c(C)csc1C (centres undefined),inactive
5,CCOc1nc(F)cc2nc(S(=O)(=O)Nc3c(Cl)cccc3Cl)nn12,inactive
6,Cc1nc(N(C)C)nc(OC(=O)N(C)C)c1C,inactive
7,CC(C)N1C(=O)N(c2ccccc2)CSC1=NC(C)(C)C,inactive
8,C=C(C)CN(CC)c1c([N+](=O)[O-])cc(C(F)(F)F)cc1[N+](=O)[O-],inactive
9,CC(C)NC(=O)N1CC(=O)N(c2cc(Cl)cc(Cl)c2)C1=O,inactive
10,Cc1cnc(C2=NC(C)(C(C)C)C(=O)N2)c(C(=O)O)c1 (centres undefined),inactive
11,CCCCOCN(C(=O)CCl)c1c(CC)cccc1CC,inactive
12,CC(C)N1C(=O)c2ccccc2NS1(=O)=O,inactive
13,O=P(O)(O)CCCl,inactive
14,O=c1n(Cl)c(=O)n(Cl)c(=O)n1Cl,inactive
15,COC(=O)NS(=O)(=O)c1ccc(N)cc1,inactive
16,COP(=S)(OC)SCn1nnc2ccccc2c1=O,inactive
17,CCNC(=O)NC(=O)C(C#N)=NOC,inactive
18,COCC(=O)N(c1c(C)cccc1C)C(C)C(=O)OC (centres undefined),inactive
19,CCOP(=O)(OCC)Oc1nc(Cl)c(Cl)cc1Cl,inactive
20,OC(c1ccc(Cl)cc1)(c1ccc(Cl)cc1)C(Cl)(Cl)Cl,inactive
21,CC(C)C1(C)N=C(c2ncccc2C(=O)O)NC1=O (centres undefined),inactive
22,CS(=O)(=O)c1ccc(C(=O)C2C(=O)CCCC2=O)c([N+](=O)[O-])c1,inactive
23,COC(=O)c1c(C(F)F)nc(C(F)(F)F)c(C2=NCCS2)c1CC(C)C,inactive
24,Clc1nc(Cl)nc(Nc2ccccc2Cl)n1,inactive
